Measurements: PubChem BioAssay (NCI)
About 83,000 compounds went through this panel and 20% of them were active in at least one assay; those are over-represented in the sample as a whole.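 Each cell line was grown in a 96-well plate and treated with one concentration of compound for 48 hours. Values below 10 were considered active.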 Active and inactive are the calls of the source.

How the values were obtained:
Test in all cases: NCI-60 one-dose screen, 48 h (100 = growth as untreated, 0 = no growth, -100 = all killed)
Conditions in all cases: 10 µM unless noted
HCT-15 colon = tested on: HCT-15 colon
HT29 colon = tested on: HT29 colon
SNB-75 CNS = tested on: SNB-75 CNS
SNB-19 CNS = tested on: SNB-19 CNS
U251 CNS = tested on: U251 CNS
PC-3 prostate = tested on: PC-3 prostate
SK-MEL-5 melanoma = tested on: SK-MEL-5 melanoma
UACC-62 melanoma = tested on: UACC-62 melanoma
LOX IMVI melanoma = tested on: LOX IMVI melanoma
SK-MEL-28 melanoma = tested on: SK-MEL-28 melanoma

Measured: growth

Cc1cc(N2CCOCC2)nc(N(CCNc2ccnc3cc(Cl)ccc23)Cc2cccs2)n1
active: HT29 colon -43.1% | SNB-75 CNS -18.1% | U251 CNS -10.5% | SK-MEL-5 melanoma -4.8% | UACC-62 melanoma -24.6% | LOX IMVI melanoma -72.1%
inactive: HCT-15 colon 17.8% | SNB-19 CNS 56.5% | PC-3 prostate 24.4% | SK-MEL-28 melanoma 11.6%

CCOc1cccc(/C=N/NC(=O)c2ccccc2Nc2ccnc(C(F)(F)F)c2)c1O
active: SK-MEL-5 melanoma -67% | UACC-62 melanoma 3.69% | LOX IMVI melanoma 7.4%
inactive: HCT-15 colon 34.2% | HT29 colon 47.9% | SNB-75 CNS 14.1% | SNB-19 CNS 21.1% | U251 CNS 15.2% | PC-3 prostate 54.2% | SK-MEL-28 melanoma 21.1%

Cc1cnc(Nc2ccc(OCCN3CCCC3)cc2)nc1Nc1cccc(S(=O)(=O)NC(C)(C)C)c1
inactive: SNB-19 CNS 21.3% | U251 CNS 15.9% | PC-3 prostate 20%
active: HCT-15 colon 5.6% | HT29 colon -41.8% | SNB-75 CNS -97.9% | SK-MEL-5 melanoma -90.4% | UACC-62 melanoma -23.1% | LOX IMVI melanoma -79.4% | SK-MEL-28 melanoma -10.7%

O=C(Cc1ccccc1)Nc1nnc(NC2CCN(c3nnc(NC(=O)Cc4ccccc4)s3)CC2)s1
inactive: HCT-15 colon 99.4% | HT29 colon 94.4% | SNB-75 CNS 106% | SNB-19 CNS 107% | U251 CNS 90.8% | PC-3 prostate 87.1% | SK-MEL-5 melanoma 98.7% | UACC-62 melanoma 89% | LOX IMVI melanoma 69.2% | SK-MEL-28 melanoma 107%

Cc1sc2c(c1C)c(=O)nc1c(-c3nc(-c4ccccc4)cs3)n[nH]n12
inactive: HCT-15 colon 82.4% | HT29 colon 107% | SNB-75 CNS 101% | SNB-19 CNS 102% | U251 CNS 94% | PC-3 prostate 82.1% | SK-MEL-5 melanoma 102% | UACC-62 melanoma 91.8% | LOX IMVI melanoma 95.9% | SK-MEL-28 melanoma 106%

O=S1(=O)OC(c2cc(Cl)c(O)c(Br)c2)(c2cc(Cl)c(O)c(Br)c2)c2ccccc21
inactive: HCT-15 colon 105% | HT29 colon 102% | SNB-75 CNS 83.4% | SNB-19 CNS 102% | U251 CNS 101% | PC-3 prostate 84.3% | SK-MEL-5 melanoma 107% | UACC-62 melanoma 97.1% | LOX IMVI melanoma 96.5% | SK-MEL-28 melanoma 118%

Cc1cc(O)c2c(c1)C1OC(=O)CCCCCN1C1=C2C(=O)c2cccc(OC3CC(O)C(O)C(C)O3)c2C1=O (stereo not given)
inactive: HCT-15 colon 46.1% | HT29 colon 93.7% | SNB-75 CNS 117% | SNB-19 CNS 97.1% | U251 CNS 63.1% | PC-3 prostate 87.2% | SK-MEL-5 melanoma 86.9% | UACC-62 melanoma 89.5% | LOX IMVI melanoma 34.3% | SK-MEL-28 melanoma 75.8%

CNC(=O)c1nn(C)c2c1C(C)(C)Cc1cnc(Nc3ccc(N4CCN(C)CC4)cc3)nc1-2
inactive: SNB-19 CNS 12.3% | SK-MEL-28 melanoma 16.2%
active: HCT-15 colon 3.12% | HT29 colon -16.2% | SNB-75 CNS -20.6% | U251 CNS 8.54% | PC-3 prostate 7.92% | SK-MEL-5 melanoma 7.31% | UACC-62 melanoma -9.49% | LOX IMVI melanoma 5.27%

CCCCCCC1(/C=N/NC(N)=O)NC(=O)NC1=O (stereo not given)
inactive: HCT-15 colon 98.3% | HT29 colon 76.9% | SNB-75 CNS 82.2% | SNB-19 CNS 105% | U251 CNS 94.3% | PC-3 prostate 91.8% | SK-MEL-5 melanoma 96.9% | UACC-62 melanoma 99% | LOX IMVI melanoma 97.4% | SK-MEL-28 melanoma 106%

COc1ccc(C(=O)N2c3ccccc3Sc3ccccc32)c(F)c1
active: HT29 colon 5.07% | SNB-75 CNS -11.3%
inactive: HCT-15 colon 27.3% | SNB-19 CNS 35.8% | U251 CNS 33.6% | PC-3 prostate 29.8% | SK-MEL-5 melanoma 15.7% | UACC-62 melanoma 22.6% | LOX IMVI melanoma 40.3% | SK-MEL-28 melanoma 58.9%

CCN(CC)CCNc1ccc(N=Nc2cnc3ccccc3c2)c2ccccc12
active: HCT-15 colon -66.5% | HT29 colon -90.3% | SNB-75 CNS -56.8% | SNB-19 CNS -71.7% | U251 CNS -76.9% | PC-3 prostate -83.8% | SK-MEL-5 melanoma -97.8% | UACC-62 melanoma -92.5% | LOX IMVI melanoma -81% | SK-MEL-28 melanoma -92.8%

N#Cc1c(NC(=O)c2ccco2)[n+]([O-])c2cc(F)c(F)cc2[n+]1[O-]
inactive: HCT-15 colon 70.5% | HT29 colon 93.6% | SNB-75 CNS 83.3% | SNB-19 CNS 85.7% | U251 CNS 92.3% | PC-3 prostate 80.7% | SK-MEL-5 melanoma 61.3% | UACC-62 melanoma 88.4% | LOX IMVI melanoma 83.4% | SK-MEL-28 melanoma 94.5%

O=C1CC(c2cccc(F)c2)c2c(n[nH]c2-c2ccc(Cl)cc2)N1 (stereo not given)
inactive: HCT-15 colon 92.5% | HT29 colon 81.1% | SNB-75 CNS 97.3% | SNB-19 CNS 99.3% | U251 CNS 86.1% | PC-3 prostate 80.5% | SK-MEL-5 melanoma 87.1% | UACC-62 melanoma 86.2% | LOX IMVI melanoma 96.9% | SK-MEL-28 melanoma 107%

Cc1ccc(NC(=O)c2ccc(CN3CCN(C)CC3)cc2)cc1Nc1nc(-c2cccnc2)cs1
inactive: HCT-15 colon 16.1% | SNB-75 CNS 64.8% | SNB-19 CNS 46.3% | PC-3 prostate 35.9% | UACC-62 melanoma 58.4%
active: HT29 colon 6.04% | U251 CNS 6.69% | SK-MEL-5 melanoma -0.29% | LOX IMVI melanoma -27.3% | SK-MEL-28 melanoma -10.3%

O=C(/C=C/c1ccc2c(c1)OCO2)c1c(O)c2ccccc2oc1=O
inactive: HCT-15 colon 97.1% | HT29 colon 96.6% | SNB-75 CNS 87.7% | SNB-19 CNS 115% | U251 CNS 101% | PC-3 prostate 95.9% | SK-MEL-5 melanoma 111% | UACC-62 melanoma 96.7% | LOX IMVI melanoma 94.6% | SK-MEL-28 melanoma 112%

[2H]C1([2H])[C@H](C)O[C@H](C)C([2H])([2H])N1c1ccc(NC(=O)c2cccc(-c3ccc(OC(F)(F)F)cc3)c2C)cn1
inactive: HCT-15 colon 84.2% | HT29 colon 61.2% | SNB-75 CNS 72.1% | SNB-19 CNS 65.7% | U251 CNS 65.3% | PC-3 prostate 62.1% | SK-MEL-5 melanoma 53.9% | UACC-62 melanoma 52.8% | LOX IMVI melanoma 68.4% | SK-MEL-28 melanoma 89.2%

CSc1nc2ncnc(SC)c2[nH]1
inactive: HCT-15 colon 110% | HT29 colon 89.6% | SNB-75 CNS 86.8% | SNB-19 CNS 116% | U251 CNS 83.9% | PC-3 prostate 91.6% | SK-MEL-5 melanoma 106% | UACC-62 melanoma 110% | LOX IMVI melanoma 99.3% | SK-MEL-28 melanoma 107%

O=C(Nc1ccc(Nc2ncnc3sc4c(c23)CCOC4)cc1)Nc1ccc(Cl)c(C(F)(F)F)c1
inactive: HCT-15 colon 98.9% | HT29 colon 81.1% | SNB-75 CNS 69.1% | SNB-19 CNS 110% | U251 CNS 99.9% | PC-3 prostate 60.8% | SK-MEL-5 melanoma 98.1% | UACC-62 melanoma 93.4% | LOX IMVI melanoma 99.9% | SK-MEL-28 melanoma 95.1%

CCCCCCCC(=O)SCC/C=C/[C@@H]1CC(=O)NCc2cccc(n2)C2=N[C@@](C)(CS2)C(=O)N[C@@H](C(C)C)C(=O)N1
inactive: HCT-15 colon 75.3% | SNB-75 CNS 24.5% | SNB-19 CNS 38.6% | U251 CNS 13.7% | PC-3 prostate 26.9% | SK-MEL-5 melanoma 22.2% | SK-MEL-28 melanoma 37.1%
active: HT29 colon -6.83% | UACC-62 melanoma 0.721% | LOX IMVI melanoma -1.52%

C=C1[C@@H](O)C[C@H]2C(C)(C)C[C@H](Cl)C[C@]2(C)[C@H]1C[C@H](O)[C@H]1CC(=O)NC1=O
active: HCT-15 colon -13.7% | HT29 colon -23.6% | SNB-75 CNS -37.2% | SNB-19 CNS -20.7% | U251 CNS -16.8% | PC-3 prostate -19% | SK-MEL-5 melanoma -70.1% | UACC-62 melanoma -72.4% | LOX IMVI melanoma -71.9% | SK-MEL-28 melanoma -26.1%

Cc1c(N)ccc(-c2ccc(N)c(C)c2S(=O)(=O)O)c1S(=O)(=O)O
inactive: HCT-15 colon 111% | HT29 colon 111% | SNB-75 CNS 101% | SNB-19 CNS 112% | U251 CNS 106% | PC-3 prostate 98.4% | SK-MEL-5 melanoma 110% | UACC-62 melanoma 105% | LOX IMVI melanoma 98.6% | SK-MEL-28 melanoma 115%

C=C1C(=O)O[C@H]2[C@H]1CC/C(CNC(=O)c1cc3cc(OC)ccc3[nH]1)=C\CC[C@@]1(C)O[C@@H]21
inactive: SNB-75 CNS 51.4% | SNB-19 CNS 44% | U251 CNS 14.5%
active: HCT-15 colon -78.4% | HT29 colon -70.9% | PC-3 prostate -52.5% | SK-MEL-5 melanoma -39.2% | UACC-62 melanoma -66.1% | LOX IMVI melanoma -93.5% | SK-MEL-28 melanoma -59.3%

CCN(CCN(C)C)C(=O)CNCc1cc(C(N)=O)ccn1
inactive: HCT-15 colon 102% | HT29 colon 80% | SNB-75 CNS 98.6% | SNB-19 CNS 104% | U251 CNS 87.5% | PC-3 prostate 79.5% | SK-MEL-5 melanoma 95.4% | UACC-62 melanoma 105% | LOX IMVI melanoma 99.5% | SK-MEL-28 melanoma 110%

COc1cc2c(cc1OCCCN1Cc3ccc(OCCCCC(=O)N4CCC(CCN5CCCC5)CC4)cc3C1)N=C(N)C21CCCC1
inactive: HCT-15 colon 102% | SNB-75 CNS 60.3% | SNB-19 CNS 103% | U251 CNS 79.2% | PC-3 prostate 79.9% | SK-MEL-5 melanoma 55.3% | UACC-62 melanoma 106% | LOX IMVI melanoma 64% | SK-MEL-28 melanoma 97.9%
active: HT29 colon 9.48%

Cc1cc(-c2cc(OC(=O)c3ccccc3)ccc2Cl)cc2nnc(Nc3ccc(OCCN4CCCC4)cc3)nc12
inactive: HT29 colon 63.9% | SNB-75 CNS 32.7% | SNB-19 CNS 91.9% | U251 CNS 84.8% | SK-MEL-5 melanoma 83.1% | UACC-62 melanoma 75.6% | LOX IMVI melanoma 48.4% | SK-MEL-28 melanoma 89.2%
active: HCT-15 colon -66.9% | PC-3 prostate -20.2%

CCc1ccc(/C=C/c2ccc(O)c3ncccc23)[n+](C)c1
inactive: HCT-15 colon 85% | HT29 colon 50.9% | SNB-75 CNS 48.1% | SNB-19 CNS 41.1% | U251 CNS 25.9% | PC-3 prostate 61.3% | SK-MEL-5 melanoma 26.3% | UACC-62 melanoma 35.7% | LOX IMVI melanoma 55.6% | SK-MEL-28 melanoma 60.7%

Cc1cc(C)n(CC(=O)Nc2ccc(-c3nc4ccccc4s3)cc2)n1
inactive: HCT-15 colon 105% | HT29 colon 108% | SNB-75 CNS 101% | SNB-19 CNS 99.8% | U251 CNS 89.7% | PC-3 prostate 86.8% | SK-MEL-5 melanoma 96.4% | UACC-62 melanoma 95.3% | LOX IMVI melanoma 97.7% | SK-MEL-28 melanoma 109%
